The results in this text go back to ChEMBL document CHEMBL4513216, “Probing the Open Global Health Chemical Diversity Library for Multistage-Active Starting Points for Next-Generation Antimalarials” (ACS Infect Dis, 2020).

Out of some 69,000 compounds screened, about 8,600 (12%) showed an effect of 50% or more. The entries come from a sample that favours strong results as a whole.

For the experiment, the system named is Plasmodium berghei. Kind of experiment: Screen against P. berghei liver stage (PbLuc), transformed with Luciferase, at 10uM. Particulars: tested at 10 uM. It is filed as functional, HepG2.
As for `CCc1[nH]c2c(CNc3cnccn3)cc(F)cc2c1C`, the INHIBITION was 56.3%. With `CC(C)c1nc(C(=O)N2CCc3ccccc3C2C(=O)O)cs1` (stereo not given), the INHIBITION is reported as 6.61%. `O=c1c(NCCCO)c(N2CCN(c3ccccc3)CC2)c1=O`: the INHIBITION is listed as 44.9%. As to `CSc1ncccc1C(=O)N(CCO)Cc1ccccc1`, the INHIBITION came out at 21.4%. In the case of `Cc1noc(C)c1CN1CCN(C(C)c2nc(C3CC3)no2)CC1` (stereo not given) it was 59%; in that of `Cc1cccc(COc2ccc(C(C)N)cc2)c1` (stereo not given), 83%; in that of `COc1ccccc1C1(CNc2cn[nH]c(=O)c2Cl)CC1`, -22.2%. With `O=C1C(Nc2ncccn2)CCN1c1ccccc1OC(F)F` (stereo not given) the figure was -10.7%; with `Nc1c(N2CCCC2)ncnc1N1CCOCC1`, 7.53%; with `COCCN1CC2(CCN(C(=O)c3ccno3)CC2)c2ccccc21`, -14.7%.

With `CCc1ccc(CCNc2ncnc3c2CCN(C(=O)C2CC2)C3)cc1`, the INHIBITION amounted to 71.1%. With `O=C(CCc1ccncc1)N1CCCC(N2CCNC2=O)C1` (stereo not given) the figure was 37.9%; with `CC1CCN(CCNC(=O)c2sccc2C2CC2)CC1`, 81.5%. In the case of `COCCOC1CCN(C(C(=O)O)c2c(Cl)cccc2OC)CC1` (stereo not given) it was 50.3%; in that of `COc1ccnc(NC2CCN(CC(=O)N3CCCC3)CC2)n1`, 11.6%. As to `CN(Cc1nc(COc2ccccc2)no1)CC1Cc2ccccc2O1` (stereo not given), the INHIBITION is 8.07%. Turning to `O=c1c2ccccc2cnn1Cc1cncn1C1CC1`, the INHIBITION was determined as 0.33%. With `Cc1ccc(C(=O)NCC2(O)CCOCC2)cc1Br`, the INHIBITION is reported as -65.5%. On to `CCc1nc(NS(=O)(=O)c2ccc(C)cc2Cl)no1`, for which the INHIBITION came out at 4.74%. Turning to `CCc1ncc(C(=O)N2CCCCC2Cn2cccn2)s1` (stereo not given), the INHIBITION is on record as 33.6%. With `CN(C)[C@H]1COC[C@@H]2CN(Cc3ccc4c(c3)OCO4)C[C@@H]21` the figure was 12.1%; with `Cc1ccc(C)c(NC(=O)c2cc(S(=O)(=O)N3CCSCC3)c[nH]2)c1`, 32%; with `c1csc(CN2CCO[C@@H]3CN(C4CCOCC4)C[C@@H]3C2)c1`, 64.4%. In the case of `CN(C)C(=O)N1CCC2(CC1)C(c1cnn(C)c1)CC(=O)N2C` (stereo not given) it was 39.2%; in that of `CCNC(=O)[C@@H]1C[C@@H](N)CN1C(=O)Cc1cc(C)ccc1C`, 11.2%. With `CCc1nc(C2CCCN(C(=O)c3ccc(F)cc3)C2)no1` (stereo not given) the figure was 27.4%; with `CCc1nc(N2CCCC(O)(CO)CC2)ncc1C` (stereo not given), -119%. With `CCOCCNC(=O)c1cc(COc2cncc(Cl)c2)on1`, the INHIBITION was 29%. With `CC(NC(=O)CCOc1cccc(F)c1)c1nnc2n1CCC2` (stereo not given) the figure was 33.7%.

For the molecule `Fc1cnc(N2CC3(CCN(CC4CC4)C3)C2)nc1`, the INHIBITION came to -81.2%. Regarding `CS(=O)(=O)c1cnc(CC2CC2)nc1C1CCCNC1` (stereo not given), the INHIBITION is listed as 41.7%. As to `O=C(CN1CC(c2nc(C3CC3)no2)C1)N1CCOCC1`, the INHIBITION was found to be 29.7%. On to `CCC(CN1CCCC1)NC(=O)C1(c2cccc(F)c2)CC1` (stereo not given), for which the INHIBITION is on record as 53.65%. On to `c1cncc(-c2noc(CN3CCOC(Cn4cccn4)C3)n2)c1` (stereo not given), for which the INHIBITION amounted to 16.1%. In the case of `OC1CCCN(CCNc2ncc(Cl)cc2F)C1` (stereo not given) it was 22.1%. With `COc1ccc(S(=O)(=O)C2CCN(C(=O)c3cc(C)cs3)CC2)cc1`, the INHIBITION is reported as 65.2%. In the case of `CNC(=O)[C@@H]1C[C@@H](N)CN1C1CCN(Cc2ccccn2)CC1` it was 27.6%; in that of `CN1CCC2(CCN(S(=O)(=O)c3ccc(-c4cnco4)s3)CC2)C1`, 28.4%. With `O=C(NCC(O)(c1ccco1)C1CC1)c1ccccc1F` (stereo not given) the figure was 9.79%; with `Cc1nc(C)n(CC2CCCN(CC(=O)Nc3cc(C)on3)C2)n1` (stereo not given), -18.945%; with `CCc1nc(CCNC(=O)C2CCOC2)sc1C` (stereo not given), 56.8%. Take `CCOc1ccc(C2CCCN2Cc2nnnn2C2CC2)cc1` (stereo not given): the INHIBITION was 48.2%. With `Cn1c(NCC(O)c2ccc(Cl)cc2)c(C#N)c(=O)n(C)c1=O` (stereo not given) the figure was 19.4%. With `Cc1nnc(CN(CCc2ccccc2)C2CCN(C)CC2)s1` the figure was 4.12%; with `CCn1c(CC2CCN(C(=O)C3CNCCO3)CC2)nn(C)c1=O` (stereo not given), 47.4%; with `COc1c(Br)cccc1CCNC(=O)c1ncoc1C`, -53.1%.

Take `CN(C)S(=O)(=O)N1CCC2(COCc3cnc(NCC4CC4)nc32)C1` (stereo not given): the INHIBITION turned out to be 62.8%. `CCN(CC1CN(Cc2c(C)noc2C)CCO1)c1cccnn1` (stereo not given): the INHIBITION was found to be 44.9%. `CCNc1ncc(C(=O)NCc2csc(-c3cnccn3)n2)cn1`: the INHIBITION is -10.5%. In the case of `CC(C)c1ncc(Cl)c(C(=O)N2CCN(C3CC3)CC2)n1` it was 40.7%; in that of `N#Cc1cn[nH]c1NCc1cc(Cl)cc(Cl)c1O`, 62.2%. In the case of `Cc1ccc2c(c1)OC(C)CN2C(=O)CCc1cscn1` (stereo not given) it was 9.04%; in that of `CN1CCOCC12CCN(C(=O)C1CCC1)CC2`, 22.3%; in that of `CCc1nc(CN2CCCN(C(=O)c3ccccc3)CC2)cs1`, -155%. For `O=C1NC2(CCN(Cc3ccc(F)cc3)CC2)CC1c1ccncc1` (stereo not given), the INHIBITION amounted to 35.4%.
